From PubChem BioAssay (NCATS)
Values without a mark were called inactive. The rule behind the calls is not given here.

test system: HIV-1 nucleocapsid protein NCp7 (binding to TG oligonucleotide); assay: HIV Nucleocapsid (AID 346); conditions: HIV-1 NC / fluorescein-TGTGTGTG probe, fluorescence polarization;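 note: potency is for inhibitors that block NC binding and lower polarization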
Outline: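 10 nM TG4xF probe with 100 nM nucleocapsid protein in high-salt Hepes pH 7.5 (250mM NaCl) containing 1uM ZnCl2 and reducing agents. Compound inhibition of binding was read as fluorescein polarization after 1 hr at room temperature.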
Potency is the fitted concentration of half-maximal effect.

SMILES	Potency [µM]
Cc1ccccc1-c1ccc2ncnc(NCc3cccnc3)c2c1	> 20
O=S(=O)(c1ccccc1)N1CCC[C@@]2(CCN(c3ccncc3)C2)C1	> 20
O=c1c(CCc2ccccc2)nc2cncnc2n1Cc1ccc(F)cc1	> 20
CCNc1ncc2ncc(=O)n(C3CC3)c2n1	> 20
COCCn1c(=O)c(-c2ccc(F)cc2)nc2cnc(OCc3ccccc3)nc21	> 20
COc1ccc(NC(=O)N2CC3(CCN(C(C)=O)CC3)C2)cc1	> 20
Cc1noc(C)c1-c1nc(NCc2cccs2)c2ccccc2n1	> 20
CN(C)c1ncc2nc(-c3cccc(C#N)c3)c(=O)n(CCC#N)c2n1	> 20
Cc1cccc(CNc2cc(-c3ccccc3CN(C)C)ncn2)c1	> 20
COc1ccc(-c2nc3cnc(N4CCN(C)CC4)nc3n(Cc3cccc(OC)c3)c2=O)cc1	> 20
COCCn1c(=O)c(-c2cccs2)nc2cnc(Oc3cccc(Cl)c3)nc21	> 20
COc1ccccc1CNc1ncnc2ccc(-c3c(C)noc3C)cc12	> 20
COc1ccc(Oc2ncc3nc(C)c(=O)n(Cc4cccs4)c3n2)cc1	> 20
COc1cccc(Cn2c(=O)c(-c3ccc(F)cc3)nc3cnc(N4CCOCC4)nc32)c1	> 20
COc1cccc(Cn2c(=O)c(C)nc3cnc(Nc4cccc(OC)c4)nc32)c1	> 20
O=C(Nc1cccc(F)c1)N1CC[C@@]2(CCCN(C(=O)c3ccncc3)C2)C1	> 20
CN(C)c1ncc2nc(-c3ccccc3)c(=O)n(C3CC3)c2n1	> 20
CC(C)NC(=O)N1CC[C@@]2(CCCN(C(=O)c3csnn3)C2)C1	> 20
c1cncc(CNc2cc(-c3ccoc3)ncn2)c1	> 20
COc1ccccc1CNc1ncncc1-c1ccc(N(C)C)cc1	> 20

SMILES	Potency [µM]
COc1ccc(C(=O)N2CCC3(CCCN(c4cccc(-c5ccccc5)c4)C3)CC2)cc1	> 20
CCNc1ncc2nc(-c3cn(C)c4ccccc34)c(=O)n(CCC#N)c2n1	> 20
O=C(Nc1ccccc1)N1CC[C@@]2(CCCN(C(=O)c3cc(C(F)(F)F)cc(C(F)(F)F)c3)C2)C1	> 20
COc1ccc(C(=O)N2CCC[C@@]3(CCN(Cc4ccncc4)C3)C2)cc1	> 20
COc1ccc2[nH]cc(CCNc3nc(-c4cccc(C#N)c4)nc4ccccc34)c2c1	> 20
CN1CCN(c2ncc3nc(-c4cccs4)c(=O)n(-c4ccccc4)c3n2)CC1	16.7
CNc1ncncc1-c1ccccc1C	> 20
CCNc1ncc2nc(-c3cccc(C#N)c3)c(=O)n(CCC#N)c2n1	> 4
Cc1noc(C)c1C(=O)N1CCC2(CC1)CN(c1cccc(-c3ccccc3)c1)C2	> 20
O=C(c1ccco1)N1CCC2(CCCN(Cc3ccncc3)C2)CC1	> 20
CN(Cc1ccco1)c1ncncc1-c1ccccc1C(F)(F)F	> 20
Cn1cccc1C(=O)N1CCC[C@@]2(CCN(Cc3cc(C(F)(F)F)cc(C(F)(F)F)c3)C2)C1	> 20
CN1CCN(c2ncc3nc(-c4cn(C)c5ccccc45)c(=O)n(Cc4cccs4)c3n2)CC1	> 20
CN(C)c1ccnc(-c2ccccc2C(F)(F)F)n1	> 20
Cc1cccc(CNc2cc(-c3ccc(C(=O)N(C)C)cc3)ncn2)c1	> 20
Cc1nc2cnc(Oc3ccccc3)nc2n(CCc2ccccc2)c1=O	> 20
CN(C)Cc1ccccc1-c1nc(NC2CCNCC2)c2ccccc2n1	> 20
COc1ccccc1-c1cncnc1NCc1cccs1	> 20
COc1ccc(Oc2ncc3nc(-c4cc(F)cc(F)c4)c(=O)n(C)c3n2)cc1	> 20
COc1ccc(CNc2ccnc(-c3ccc(C(=O)N(C)C)cc3)n2)c(OC)c1	> 20
